Assay outcomes (PubChem BioAssay)
The sample as a whole holds a higher share of hits than the screen did.
ST2 IL33 inh – inhibitors of human ST2 (IL1RL1) binding to IL-33, primary screen, biochemical, AlphaLISA; Interleukin-1 receptor-like 1 (Homo sapiens), Q01638; AlphaLISA ST2-Fc/biotin-IL-33 interaction, 1 h; inhibition, % for hits at 17 µM; 78,000 tested, 2.3% active; AID 1259354, 2018; in the data active = inhibition above about 30%
Target sequence (Q01638 whole entry, looked up): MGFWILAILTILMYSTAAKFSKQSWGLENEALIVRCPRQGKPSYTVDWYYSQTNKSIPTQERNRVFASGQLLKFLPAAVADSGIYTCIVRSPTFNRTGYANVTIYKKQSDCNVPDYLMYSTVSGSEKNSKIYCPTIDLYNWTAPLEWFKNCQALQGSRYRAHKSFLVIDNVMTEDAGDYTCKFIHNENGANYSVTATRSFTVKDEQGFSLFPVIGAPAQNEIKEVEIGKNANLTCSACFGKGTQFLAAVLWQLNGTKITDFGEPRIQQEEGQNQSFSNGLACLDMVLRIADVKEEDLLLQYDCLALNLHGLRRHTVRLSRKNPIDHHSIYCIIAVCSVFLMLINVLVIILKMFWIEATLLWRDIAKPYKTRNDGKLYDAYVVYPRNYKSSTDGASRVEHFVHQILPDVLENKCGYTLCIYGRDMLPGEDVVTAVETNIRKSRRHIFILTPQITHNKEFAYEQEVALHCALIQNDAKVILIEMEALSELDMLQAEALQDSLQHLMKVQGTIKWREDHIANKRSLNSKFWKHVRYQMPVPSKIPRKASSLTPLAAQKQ
Hits are given with their value; – = inactive.

SMILES	ST2 IL33 inh
O=C1NC(=Nc2cccc([N+](=O)[O-])c2)SC1(CO)CO	–
CN1C[C@@H](NC(=O)COc2ccccc2)C[C@H]1c1nc(-c2ccc(OC(F)(F)F)cc2)no1	–
CCc1cccc(CC)c1N1C(=O)CCC1=O	–
CC(=O)N1CCN(S(=O)(=O)c2ccccc2)C[C@H]1C(=O)N[C@@H](CC1CCCCC1)C(N)=O	–
COC(=O)C1=C(NC(=O)c2ccccc2Br)CCS1	31%
CC(C)CNC(=O)c1cc(S(=O)(=O)N2CCCC2)c(Cl)cc1Cl	–
COc1cccc2c1OC1(C)CC2NC(=O)N1c1cccc(Cl)c1 (stereo not given)	–
Cc1ccccc1-n1nc([N+](=O)[O-])c(=NCc2ccc3c(c2)OCO3)n1O	–
CCCCN(C)CCNC(=O)c1c[nH]n2c(=O)c(Cc3ccccc3F)c(C)nc12	–
CC(C)(C)c1ccc(S(=O)(=O)Nc2ccccn2)cc1	–
Cc1ccccc1C(=O)Nc1cc2cccc([N+](=O)[O-])c2oc1=O	–
CCCCC(=O)Nc1ccc(C(=O)O)cc1NC(=O)CCCC	–
Cc1ccc(N2CN=c3s/c(=C\c4cccnc4)c(=O)n3C2)cc1	30%
COc1ccc(C2C(C(=O)NCCN(C)C)c3cc(OC)c(OC)cc3C(=O)N2C)cc1 (stereo not given)	33.0%
CC(NC(=O)c1ccccc1[N+](=O)[O-])c1ccccc1 (stereo not given)	–
COc1ccc(OC)c(N2C(=O)C3CCCCC3C2=O)c1 (stereo not given)	–
O=C1C(N2CCOCC2)=CC(=NS(=O)(=O)c2ccc(Cl)cc2)c2ccccc21	71%
Cc1cc(/C=C2\NC(=O)N(Cc3ccc(Cl)cc3)C2=O)c(C)n1-c1ccc(C#N)cc1	–
COc1cc(/C=C2/SC(=Nc3ccccc3)NC2=O)cc(Cl)c1O	42.0%
COc1cccc(/C=c2\sc3nnc(-c4ccc(C)cc4)n3c2=O)c1	–
COc1ccc(N(N)Cc2ccccc2)cc1	50%
Cc1ccc(-c2nnc3s/c(=C\c4ccc([N+](=O)[O-])cc4)c(=O)n23)cc1	–
COc1cc2c3c(c1)C(C)CC(C)(C)N3C(=O)C2=O (stereo not given)	40%
COc1cccc(/C=C2/C=C(c3cc(OC)ccc3OC)OC2=O)c1	42%
CCOC(=O)c1c(NC(=O)c2cc3ccccc3oc2=O)sc2c1CCC(C)C2 (stereo not given)	–
SMILES	ST2 IL33 inh
O=C(NC1CCCC1)C1CC(=O)N(C2CCCCCC2)C1 (stereo not given)	–
COc1cc(/C=C2\C=C(c3ccc(Cl)cc3)OC2=O)cc(Br)c1OC	–
N#Cc1c(NC(=O)c2cc(-c3ccc(Cl)cc3)on2)sc2c1CCC2	–
CC(=O)c1ccc(NC(=O)O[C@@H]2CO[C@H]3[C@@H]2OC[C@@H]3NC(=O)Nc2cccc(C#N)c2)cc1	–
COc1ccc(C2C3=C(CCCC3=O)NC3=C2C(=O)c2ccccc23)cc1 (stereo not given)	–
Nc1cc2c3c(cccc3n1)C(=O)c1ccccc1-2	34%
CCNC(=O)O[C@@H]1CO[C@H]2[C@@H]1OC[C@@H]2NC(=O)Nc1cccc(C(F)(F)F)c1	–
Cc1ccc(NC2=CC(=NS(=O)(=O)c3cccs3)c3ccccc3C2=O)c(C)c1	89%
CCOc1ccc(S(=O)(=O)N(CC(=O)Nc2cccc(OC)c2)c2ccccc2)cc1	–
Cc1onc(-c2ccccc2Cl)c1C(=O)Nc1sc2c(c1C#N)CCC(C)C2 (stereo not given)	–
COc1ccc(C[C@H](NC(=O)C2=C[C@@H](NC(=O)c3ccc(C)cc3)[C@@H](O)[C@H](O)C2)C(N)=O)cc1	–
COCC(=O)Nc1c(C(=O)Nc2ccccc2F)oc2ccccc12	–
COc1ccc(NC(=O)c2cccc(Oc3ccc(C(F)(F)F)cc3[N+](=O)[O-])c2)cc1	–
CC1=NN(c2ccc(S(N)(=O)=O)cc2)C(=O)C1	–
COc1ccc(NC(=O)CSc2ncccn2)cc1	–
Cc1ccc(NS(=O)(=O)c2ccc3[nH]c(=O)c(=O)[nH]c3c2)cc1Cl	–
Cc1cn(-c2nc(-c3ccccc3)oc2-c2ccccc2)c(=O)nc1NCCO	–
Cc1cccc(NC(=O)/C(C#N)=C/c2cc(C)n(-c3ccc(F)cc3)c2C)c1	–
COc1ccc(/C=C2\N=C(c3ccccc3Br)OC2=O)c(OC)c1OC	–
CCc1cnc(C)nc1N1CCCN(C(=O)c2ccoc2)CC1	–
Nc1ccc2[nH]c3ccccc3c2c1	66%
COCCNc1nc2cc(C(=O)N3CCOC(C(F)(F)F)C3)ccc2n1C (stereo not given)	–
Cc1ccc2nc(-c3ccc(NC(=O)c4cnc5n(c4=O)CCS5)cc3)sc2c1	–
Cc1ccc(C)c(CSC2=NCCN2C(=O)C2CCCC2)c1	–
Cc1oc(-c2ccc(Cl)cc2)nc1CSCC(=O)NCC1CCCO1 (stereo not given)	–
SMILES	ST2 IL33 inh
O=[N+]([O-])c1cc(C=Nc2ccccc2I)ccc1Br	35%
Cc1ccc(N2CN=c3s/c(=C\c4ccco4)c(=O)n3C2)cc1	34.0%
CCC1Oc2ccc(Cl)cc2N(C(C)C(=O)NCCCOC)C1=O (stereo not given)	–
Cc1sc2c(c1C)c(=O)n(CCc1ccccc1)c(=O)n2Cc1cccnc1	–
Cc1ccccc1-c1nc2cc(N=Cc3cc([N+](=O)[O-])c(O)c([N+](=O)[O-])c3O)ccc2o1	–
COc1ccc(/C=C/C#N)cc1	–
COC(=O)C1=C(C)Nc2nc(SC)[nH]c(=O)c2C1c1cccs1 (stereo not given)	–
Cc1nc(CN(C(=O)c2ccc(C3CCCO3)s2)C(C)C)no1 (stereo not given)	–
N/C(=N/OC(=O)N1c2ccccc2Sc2ccccc21)c1ccccc1	50%
CC(=O)n1cc(/C=C2\N=C(c3cccc(C)c3)OC2=O)c2cc(Br)ccc21	–
COc1ccc(-n2c(O)c(C=Nc3ccc(OC)c(OC)c3)c3ccccc3c2=O)cc1	–
O=[N+]([O-])c1ccc(O)c(C=Nc2ccc(-c3nc4ncccc4o3)cc2)c1	–
CC(C)Cc1ccc(S(=O)(=O)Nc2ccccc2)cc1	–
COc1ccc(-c2cc(C(F)(F)F)nc(NCc3ccccc3)n2)cc1OC	–
CNC(=O)C1CCC(Cn2c(=O)c3sccc3n(CC(=O)NC3CCCC3)c2=O)CC1 (stereo not given)	–
COCc1nc(N2CCNC(c3ccccc3)C2)c2cnn(C)c2n1 (stereo not given)	–
Cc1cc(C)n(-c2ccc(C(F)(F)F)cc2[N+](=O)[O-])n1	–
O=C(c1ccco1)N1CCN=C1SCc1ccc(Cl)cc1	–
CCN1/C(=C/C=c2/sc3nc4ccccc4n3c2=O)C=Cc2ccccc21	43%
O=C(Cc1ccccc1)Nc1cccc(-c2nc3ccccc3s2)c1	–
Fc1ccc(C2CCCN2Cc2nc(COc3ccccc3)no2)cc1 (stereo not given)	–
COc1ccc(C(=O)ON=C2c3ccccc3-c3ccccc32)cc1	40%
Cc1cccc(N=c2oc3ccc(Br)cc3cc2C(N)=O)c1	–
CCN(CC)C(=O)Cn1c(=O)n(CC(=O)NCc2ccco2)c(=O)c2sccc21	–
CCCCOC(=O)C1=C(C)Nc2ncnn2C1c1cccc(Br)c1 (stereo not given)	–
Cc1cccc(C)c1NS(=O)(=O)c1cccnc1	–
